Bioassay records as filed in PubChem.
Only some compounds are listed: those with a hit (about 7.3% of all), similar ones and a draw of the others.
VP16 counter: inhibits Gal4-VP16 luciferase reporter, ROR gamma counter-screen; Drosophila S2 Gal4-VP16 UAS-luciferase, luminescence, 20 h; Potency, µM (doses to about 53.6 µM), without a hit: at the highest dose activity, negative = inhibition, usual class: inhibitors; actives 3.5% (n = 310,000); AID 2546;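 note: Gal4-VP16 expression switched on by copper sulfate through the metallothionein promoter; nearly all actives have a fitted effect of over 50% in size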
Tau fluor counter: counter-screen for tau fibril formation inhibitors; tau K18 P301L Alexa594 fluorescence, heparin fibrillization; Potency, µM (highest dose often 57.7 µM), for the others: at the highest dose activity change, negative = decrease; actives 0.93% (n = 280,000); AID 1463; note: nearly all actives have a fitted effect of over 55% in size
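Human K18 P301L tau (15 uM unlabeled plus 0.24 uM Alexa 594-labeled, final) in 100 mM sodium acetate pH 7 was mixed with compound and 20 uM heparin and incubated 6 hr at 37 C.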
Tau fibril FP: tau fibrillization inhibition (FP); actives 0.39% (n = 280,000); Potency, µM (series often up to 57.7 µM), for inactives: at the highest dose activity, negative = inhibition, usual class: inhibitors; K18 P301L tau heparin fibrillization, Alexa594 FP, 6 h; note: nearly all actives have a fitted effect of over 55% in size
Target sequence (P10636 561-689 P618L limits assumed): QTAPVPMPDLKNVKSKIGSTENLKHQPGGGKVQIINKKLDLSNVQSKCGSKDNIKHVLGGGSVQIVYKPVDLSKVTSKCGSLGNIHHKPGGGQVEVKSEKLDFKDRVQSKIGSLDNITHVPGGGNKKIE
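Quantitative HTS format: compounds meet 15 uM recombinant K18 P301L tau and Alexa 594-tau tracer in 100 mM sodium acetate pH 7; 20 uM heparin triggers fibrillization at 37 C over 6 hr; FP gives the signal.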
Tau fibril ThT: blocks human tau fibril formation measured by thioflavin T; P10636; recombinant tau K18 P301L (four-repeat tau fragment), heparin-induced fibrillization, ThT fluorescence; Potency, µM (highest dose often 57.4 µM), for inactives: at the highest dose activity, negative = inhibition, actives largely listed as inhibitors; actives 2.1% (n = 270,000); AID 1460; note: nearly all actives have a fitted effect of over 55% in size
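Recombinant human tau K18 fragment […] carrying P301L, 15 uM unlabeled plus 0.24 uM Alexa 594-labeled, was fibrillized with 20 uM heparin in 100 mM sodium acetate pH 7 for 6 hr at 37 C; 30 uM ThT fluorescence read after 1 hr.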
RORg inh: blocks mouse ROR gamma transcriptional activity; P51450; Drosophila S2 Gal4-RORgamma UAS-luciferase reporter, 20 h; Potency, µM (series often up to 53.6 µM), without a hit: top-dose activity change, negative = inhibition, most hits filed as inhibitors; actives 5.4% (n = 310,000); AID 2551; note: nearly all actives have a fitted effect of over 60% in size
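Using a luciferase readout, inhibitors were identified by reduced reporter activity in Drosophila cells coexpressing a copper-inducible Gal4–ROR gamma fusion and UAS-driven Photinus luciferase, incubated 20 hr after 700 uM copper sulfate.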
Numbers without * were called inactive; ? = inconclusive; nt = no result shown; [ ] = remark or other dose. Calls come from the whole dose curve; as a rule, active = well fitted curve in the direction sought with a large enough effect; inconclusive = small, poorly fitted or top-dose-only effect, or another doubt; inactive = no such curve, though single readings can be large; an effect the other way counts as inactive or inconclusive. % is set by controls: 0 for no effect and ±100 for the full control effect; potency is the fitted concentration of half-maximal effect.

SMILES | VP16 counter | Tau fluor counter | Tau fibril FP | Tau fibril ThT | RORg inh
O=S1(=O)c2ccccc2N(Cc2ccccc2F)c2ccccc21 | nt | -16.5% | -17.3% | -4.6% | nt
COc1ccc(S(=O)(=O)Nc2cc(C)c(O)cc2C(C)C)cc1 | 23.1%[0.365 µM] | -2.0% | 5.7% | -10.5% | ?
C(=N\N=C\c1cccs1)/c1cccs1 | 20.5% | -8.3% | -0.1% | -16.2% | 10.0%
COc1cc(/C=C/C(=O)c2ccc(NS(=O)(=O)c3ccc(C)cc3)cc2)ccc1OC(F)F | ? | 9.8% | -8.0% | 15.1% | ?
COc1ccc(NC(=O)c2ccco2)cc1NC(=O)c1cccc(F)c1 | 0.8% | nt | nt | nt | 23.3%
O=C(N/N=C/c1ccc[nH]1)c1cc2ccccc2cc1O | ? | nt | nt | nt | 1.12µM*
O=C(Nc1cccnc1)c1cc(-c2cc(Cl)ccc2O)n[nH]1 | 11.6% | -20.2% | 1.0% | nt | 18.1%
O=C(O)c1ccccc1C(=O)Nc1c(-c2ccccc2)nc2ccccn12 | -7.2% | nt | nt | nt | -6.9%
CCn1c(/C(C#N)=N/O)nc2ccccc21 | ? | 4.3% | 7.1% | 5.7% | 8.91µM*
COc1ccccc1CNC(=O)CSc1nn2c(=O)c(C(C)(C)C)nnc2s1 | ? | -16.0% | -1.0% | ? | 10µM*
COc1cccc(-c2cc(=O)c3ccccc3o2)c1N | ? | ? | 0.5% | 15.8µM* | -36.6%
COc1ccc(N(C)C(=O)c2cn(C)c(=O)c3cc(OC)c(OC)cc23)cc1 | 8.3% | 4.1% | 5.2% | 5.8% | -0.5%
O=C(Cl)CCCCCCCC(=O)Cl | 1.2% | nt | nt | nt | -2.7%
CCCCC(=O)Nc1nnc(SCC(=O)NC2CCCC2)s1 | -3.2% | -5.4% | -3.1% | -0.2% | 9.5%
Cc1nc2c(ccc3nc(NC(=O)Cc4cccc5ccccc45)sc32)s1 | 0.7% | ? | ? | -8.4% | 17.2%
Clc1cccc(-c2ccc(CNCCSc3nnnn3-c3ccccc3)o2)c1 | nt | -26.7% | -8.1% | -7.8% | nt
c1c2c(cc3sc(N4CCCCC4)nc13)OCO2 | 11.2µM* | -28.1% | -16.5% | ? | 10µM*
O=C1c2sc3nc4n(c(=O)c3c2CCC1Br)CCCCC4 (configuration not stated) | 20µM* | ? | ? | ? | 10µM*
COc1ccccc1Cn1c(=S)[nH]c2ccc(F)cc2c1=O | 11.2µM* | nt | nt | nt | 15.8µM*
CCOc1ccc(NC(=O)NCCn2nnc3cc(S(=O)(=O)N(C)C)ccc32)cc1 | nt | -4.9% | 11.7% | -0.9% | nt
Cc1nn(-c2ccccc2)c(N2CCCC2)c1/C=C1\N=C(c2ccc(OC(C)C)cc2)OC1=O | 4.6% | -21.3% | 9.6% | 10µM* | -17.4%
COc1ccc(CN(C)c2ncnc3sccc23)c(OC)c1OC | -4.4% | nt | nt | nt | 37.4%
Fc1ccc2[nH]c3c(NCc4ccccc4)ncnc3c2c1 | 5.62µM* | nt | nt | nt | ?
Cc1onc(-c2ccccc2Cl)c1C(=O)N1CCC(C)CC1 | 0.7% | nt | nt | nt | -17.5%
CCOCCCNC(=O)c1ccc(-n2c(-c3ccccc3)cc3c2CCC(C)C3)cc1 (configuration not stated) | nt | ? | 5.01µM* | 9.6% | nt
SMILES | VP16 counter | Tau fluor counter | Tau fibril FP | Tau fibril ThT | RORg inh
CC(C)(C)NC(=S)NC1CC1 | ? | -1.8% | -2.4% | -1.2% | 12.6µM*
COc1ccc(C2=CSC(/N=C/c3ccc(F)cc3)=NN2)cc1 | 2.2% | ? | -3.7% | 14.1µM* | -43.1%
O=C(c1ccc2c(c1)N(Cc1ccccc1)C(=O)c1ccccc1S2(=O)=O)N1CCN(c2ccccc2)CC1 | nt | -25.7% | 5.6% | -4.1% | nt
Cc1noc(C)c1-c1cc(N(C)Cc2ccco2)ncn1 | 22.4% | nt | nt | nt | -17.5%
COc1ccc(NS(=O)(=O)c2ccc(N3CCCC3)c(NC(=S)Nc3cccc(S(=O)(=O)N(C)C)c3)c2)cc1 | -16.1% | ? | ? | 25.1µM* | ?
CCOC(=O)c1cnc2c(N=Nc3ccccc3)c(N)nn2c1N | ? | -11.4% | -0.1% | 2.51µM* | -33.9%
CC(C)[C@@H](CC(=O)N[C@@H]1CCCC[C@H]1C(=O)N[C@H](CC(=O)N[C@@H](CCC(=O)O)CC(=O)O)Cc1ccccc1)NC(=O)C[C@H](CO)NC(=O)[C@@H]1CCCC[C@H]1N | -5.3% | 2.0% | 8.0% | -2.2% | 13.2%
CC1=C(C(=O)OCc2ccccc2)C(c2ccc3ccccc3c2)NC(=O)N1CCCC(=O)O (configuration not stated) | -4.4% | nt | nt | nt | 11.2µM*
